# Vaccinia Venus: vaccinia inhibition (Venus reporter); Vaccinia virus Venus reporter expression, fluorescence; Potency, µM (top dose mostly 36.5 µM), for the others: at the top dose activity change, negative = inhibition, actives largely listed as inhibitors; 330,000 compounds, 0.46% hits; AID 720580; calls by dose curve; tested in A549 cells; note: nearly all actives have a fitted effect of over 30% in size
# HCV inh: blocks hepatitis C virus; Huh7.5.1 HCVcc-Cre infection, luciferase reporter, 44 h; Potency, µM (highest dose often 41.8 µM), for inactives: at the highest dose activity change, negative = inhibition, usual class: inhibitors; 340,000 compounds, 3.4% hits; active = well fitted inhibition curve with a large enough effect; inconclusive = small, poorly fitted or top-dose-only effect, or another doubt; inactive = no such curve, though single readings can be large or run the other way
#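 Antiviral activity was scored by luciferase reporter output from cells infected with HCVcc-Cre (~0.5 moi) in presence of compound, 44 h infection period, cells seeded 1,000/well 4 h prior.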
# VACV mCherry inh: vaccinia inhibition (mCherry reporter); Potency, µM (top dose mostly 36.5 µM), inactives show at the highest dose activity change, negative = inhibition, hits mostly inhibitors; AID 720579; 310,000 compounds, 0.63% hits; Vaccinia virus mCherry reporter infection, fluorescence; calls by dose curve; tested in A549 cells; note: nearly all actives have a fitted effect of over 35% in size
# * marks the source's active call; other numbers are inactive results; i = inactive; ? = inconclusive; / = no result shown; [ ] = remark or other dose. Only some compounds are listed: those with a hit (about 3.3% of all), similar ones and a draw of the others. % is set by controls: 0 for no effect and ±100 for the full control effect; potency is the fitted concentration of half-maximal effect.
SMILES,Vaccinia Venus,HCV inh,VACV mCherry inh
COc1ccccc1CN1CCOc2ccc(C(C)(O)CN(C)C)cc2C1 (stereo not drawn),-13%,/,-3%
COc1cccc(CN2CCN(Cc3cccc(Oc4ccccc4)c3)CC2)c1OC,-28%,?,-28%
CC(=O)N/C(=C/c1ccccc1)c1sc2ccccc2[n+]1CCCCI,58%,/,18%
Cn1c2c(c(=O)n(C)c1=O)C(C(F)(F)F)(C(F)(F)F)N=C(c1ccc(Cl)cc1)N2,?,1.6µM*,?
C=CCNC(=S)N/N=C/c1ccc(C)c([N+](=O)[O-])c1,-24%,-26%,-12%
CC(C)(C)c1cc(C(=O)Nc2ccc(F)cc2)n(Cc2ccc(F)cc2)n1,/,11µM*,/
CCC(=O)c1ccc(OCC(=O)NCCC2=CCCCC2)c(OC)c1,/,-19%,/
Cc1cc(C)n(-c2nc(NCC(C)O)c3c4c(sc3n2)CCCC4)n1 (stereo not drawn),-9%,5.6µM*,/
CN1CCN(c2oc(COc3ccc(-c4ccccc4)cc3)nc2C#N)CC1,-17%,5µM*,-7%
CCCNC(=O)c1onc(CSc2ccc(F)c(F)c2)c1C(=O)NCCC,-15%,?,-2%
Cc1c(C(=O)NCC2(N3CCOCC3)CCCC2)cnn1-c1nccc(-c2ccccc2F)n1,-20%,/,-29%
CCOc1ccccc1NC(=O)CN1CCC(NC(=O)c2ccccc2C)CC1,-8%,?,16%
CCCn1c(N)c(C(=O)CSc2nc(C)nc3sc(C)c(C)c23)c(=O)[nH]c1=O,-8%,-13%,-15%
Cc1ccc(OCCCCNC2CCCCC2)c(C)c1,/,13µM*,/
CCOc1ccc(OCC)c2sc(C)nc12,/,10µM*,/
COc1ccc(CCNc2ccc(S(=O)(=O)N3CCN(C)CC3)cc2[N+](=O)[O-])cc1,-16%,?,-24%
Cc1cc(OCC(=O)NC2CCN(Cc3ccccc3)CC2)c2c(C)cc(=O)oc2c1,-4%,?,-4%
CCCCNC(=O)C1(C)CCN1C(=O)c1cc2ccccc2s1 (stereo not drawn),-5%,/,-3%
CC1(c2ccccc2)NC(=O)N(CC(=O)NCc2cccc(Cl)c2)C1=O (stereo not drawn),-20%,?,-16%
CN1CCN(S(=O)(=O)c2ccc(SCCOc3ccc(Cl)cc3)nc2)CC1,-21%,?,?
CN(CC(=O)NCc1ccc(Cl)cc1)S(=O)(=O)c1ccc2c(c1)c(=O)n(C)c(=O)n2C,-17%,/,-11%
O=C(NCC1Cc2cccc(-c3ccccn3)c2O1)c1cnn2cccnc12 (stereo not drawn),-15%,/,-21%
Cc1ccc(NC(=O)c2ccc3c(c2)CCN3S(C)(=O)=O)cc1,-24%,/,i
COc1ccc(-c2cn[nH]c2-c2ccc(OCc3ccccc3)cc2O)cc1,-22%,?,?
COc1ccc(N2N=NN(C(C)C)C2=C(Cl)c2nnnn2-c2ccc(OC)cc2)cc1,-13%,?,-12%
SMILES,Vaccinia Venus,HCV inh,VACV mCherry inh
Cc1ccc(OCC(=O)N/N=C\c2cccn2C)c([N+](=O)[O-])c1,1%,-24%,8%
Nc1ncnc2nc[nH]c12,2%,-21%,-2%
COC(=O)[C@@H]1CCCN1Cc1ccc2c(c1)CN(Cc1ccccc1C)CCO2,-3%,/,-14%
N#C/C(=N\Nc1cccc([N+](=O)[O-])c1)C(=O)c1ccc(Br)cc1,?,10µM*,1.8µM*
CC(=O)c1c(C)[nH]c(C(=O)OCC(=O)Nc2cc(Cl)ccc2[N+](=O)[O-])c1C,/,10µM*,/
Cc1ccc(OCc2nnc(SCc3cc(=O)[nH]c4ccccc34)n2-c2ccccc2)cc1,10µM*,-26%,?
COc1ccccc1CNC(=O)CCC1N=C2c3ccccc3N=C(SCc3cccc(Cl)c3)N2C1=O (stereo not drawn),?,/,4µM*
COc1cc(-c2c(C#N)c(N)nc3c2CCCC3)ccc1O,-21%,2%,?
COc1ccc(-c2noc(N(C)CC(=O)Nc3cccc(C(F)(F)F)c3)n2)cc1,?,11µM*,/
CCc1nnc(NC(=O)c2nc(S(=O)(=O)Cc3ccccc3)ncc2Cl)s1,-6%,?,i
O=C(C[n+]1ccccc1)c1ccc(O)c(O)c1,-7%,/,?
COc1ccc(-c2cc3ccccc3oc2=O)cc1NC(=O)c1ccc([N+](=O)[O-])o1,?,?,11µM*

# Screens deposited in PubChem BioAssay by National Center for Advancing Translational Sciences (NCATS).
